# “And” between values parts separate entries of the source, which are not always exact repeats. Equal values may be shown once. Inconclusive results are not listed. The source made the active and inactive calls. The call rests on the fitted dose curve; in most records, active means well fitted cell-killing curve with a large enough effect; inconclusive means small, poorly fitted or top-dose-only effect; inactive means no such curve, though single readings can be large or run the other way.
# Test: qHTS of pediatric cancer cell lines to identify multiple opportunities for drug repurposing: Confirmatory screen for TC32 cells (AID 1347118);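 further: cells exposed to compound for 48 h before the read; nearly all actives have a fitted effect of over 65% in size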
# Conditions: TC32 Ewing sarcoma cells viability qHTS; series mostly up to 45.9 µM
# Excerpt: Drug repurposing or repositioning has been offered as a strategy for drug development in oncology programs. This approach has special potential for childhood cancers and other rare or orphan diseases, where the expected return on new drug development has been a disincentive to pharmaceuticals.
# In this project we exploit the poly-pharmacology of drugs to discover new indications via phenotypic screening of a panel of 19 well-characterized cell lines derived from solid tumors seen in children and adolescents. The goal is to identify approved drugs with previously unrecognized anticancer properties that has the potential to reveal new mechanisms and biological processes involved in carcinogenesis or drug resistance. We employed a titration-based paradigm (quantitative high-throughput screening or qHTS), where all compounds were tested at multiple concentrations for their effect on cell viability. Concentration-response curves (CRCs) were derived directly from the primary screen, and both potency and efficacy values were used to identify compounds with robust bioactivity profiles. We screened the NIH Chemical Genomics Center (NCGC) Pharmaceutical Collection (NPC) and Mechanism Interrogation Plate (MIPE) small molecule collections of approved and investigational compounds against these cell lines; and measured metabolically active cells after 48 hours of compound treatment as a proxy for cell viability.
# Assay Submitter: Nathalia J. Martinez, National Center for Advancing Translational Sciences, National Institutes of Health, Rockville, MD, USA; email: natalia.martinez@nih.gov
# [1] Shen, M et al. Quantitative high-throughput phenotypic screening of pediatric cancer cell lines identifies multiple opportunities for drug repurposing. Oncotarget 2017 Dec 19;9(4):4758-4772. PMID 29435139.
# The cells were obtained from University of North Carolina (UNC), Pediatric Preclinical Testing Program (PPT), and Coriell Institute (CI).
# qHTS cell viability assay:
# Cells were assayed in growth media at a density of 500-1,000 cells/well. Five microliters of cells were dispensed into 1,536-well, white, solid-bottom, TC-treated plates (Greiner Bio One) using a multidrop dispenser and incubated at 37 degrees C, 5% CO2, under a humidified atmosphere for 5 hours. Twenty-three nanoliters of compounds and controls (neutral control DMSO or positive control bortezomib at final concentration of 2.3 uM) were subsequently transferred by Kalypsys pintool. For primary screens, the MIPE collection was tested at 11-point dilutions (final concentrations range from 0.78 nM to 46 µM) and the NPC collection at 8-point dilutions (final concentrations range from 0.59 nM to 46 µM). Compounds tested in follow-up screens were assayed at 11-point dilutions. Cells were incubated for 48 hours, followed by addition of 3 uL of CellTiter-Glo (Promega). After a 15min incubation at room temperature, samples were analyzed for luminescence intensity using a ViewLux High-throughput CCD imager equipped with clear filters.
# Potency means the concentration at half of the fitted maximal effect.
row,SMILES,Potency
1,CC(C)CC(N(C)C)C1(c2ccc(Cl)cc2)CCC1 (stereo unspecified),23.3 µM (active)
2,N[C@@H](Cc1ccc(N(CCCl)CCCl)cc1)C(=O)O,9.27 µM (active)
3,O=P1(NCCCl)OCCCN1CCCl (stereo unspecified),inactive
4,C[C@@H]1[C@@H](CC(C[C@H]2O[C@@H]3O[C@]4(C)CC[C@@H]5[C@H](C)CC[C@@H]([C@H]2C)[C@@]35OO4)C[S+](=O)([O-])c2ccc(COC(=O)N(C)C)cc2)O[C@@H]2O[C@]3(C)CC[C@H]4[C@H](C)CC[C@@H]1[C@@]24OO3 (stereo partly specified),0.585 µM (active)
5,O=c1[nH]c2ccccc2n1CCCN1CCC(n2c(=O)[nH]c3cc(Cl)ccc32)CC1,3.29 µM (active)
6,C[C@@H]1[C@@H](C(=O)C[C@H]2O[C@@H]3O[C@]4(C)CC[C@@H]5[C@H](C)CC[C@@H]([C@H]2C)[C@@]35OO4)O[C@@H]2O[C@]3(C)CC[C@H]4[C@H](C)CC[C@@H]1[C@@]24OO3,9.27 µM (active)
7,C=C(C)[C@H]1Cc2c(ccc3c2O[C@@H]2COc4cc(OC)c(OC)cc4[C@@H]2C3=O)O1,0.329 µM (active)
8,Cc1sc2c(c1C)C(c1ccc(Cl)cc1)=N[C@@H](CC(=O)OC(C)(C)C)c1nnc(C)n1-2,0.827 µM (active)
9,C[C@@H]1O[C@@H](O[C@H]2C[C@@H](O)[C@]3(CO)[C@H]4[C@H](O)C[C@]5(C)[C@@H](C6=CC(=O)OC6)CC[C@]5(O)[C@@H]4CC[C@]3(O)C2)[C@H](O)[C@H](O)[C@H]1O,92.8 nM (active) and 165 nM (active)
10,C[C@H]1O[C@@H](O[C@H]2[C@@H](O)C[C@H](O[C@H]3[C@@H](O)C[C@H](O[C@H]4CC[C@@]5(C)[C@H](CC[C@@H]6[C@@H]5CC[C@]5(C)[C@@H](C7=CC(=O)OC7)CC[C@]65O)C4)O[C@@H]3C)O[C@@H]2C)C[C@H](O)[C@@H]1O,0.0827 µM (active)
11,Cn1c(CCCC(=O)O)nc2cc(N(CCCl)CCCl)ccc21,4.65 µM (active)

# — PubChem BioAssay (NCATS)
